Experimental data reported in PubChem BioAssay (NCI).
Compounds without any hit were thinned out: in the full panel of roughly 83,000, 20% have a hit.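 In brief: 96-well plates, 48 h treatment, single concentration, percent growth endpoint.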 Active and inactive are the calls of the source. How the source made its calls: active means growth percent below 10; inactive means the rest.

Columns and labels:
Test in all cases: NCI-60 one-dose screen, 48 h (100 = growth as untreated, 0 = no growth, -100 = all killed)
Conditions in all cases: 10 µM unless noted
[1] = system: BT-549 breast
[2] = system: MDA-MB-435 melanoma
[3] = system: SW-620 colon
[4] = system: MCF7 breast
[5] = system: HCT-116 colon
[6] = system: HCC-2998 colon
[7] = system: KM12 colon

Measured: growth

COC(=O)[C@]12CC[C@@H](C)[C@H](C)[C@@H]1C1=CC[C@@H]3[C@@]4(C)C=C(O)C(=O)[C@@]5(C)COC(=C54)C[C@@]3(C)[C@]1(C)CC2
active: [1] -66.6% | [2] -60.9% | [3] -65.6% | [4] -70.5% | [5] -86.4% | [6] -83.3% | [7] -74.2%

O=c1c(O)cccn1CCCNCCCN(CCCn1cccc(O)c1=O)CCCn1cccc(O)c1=O
inactive: [1] 113% | [2] 104% | [3] 99.1% | [4] 104% | [5] 108% | [6] 101% | [7] 106%

Cc1c(C(N)=O)sc2nc(SCC(=O)Nc3ccc(Cl)cc3)n(-c3ccccc3)c(=O)c12
inactive: [1] 69.1% | [2] 112% | [3] 128% | [4] 104% | [5] 103% | [6] 109% | [7] 118%

ClC1=C(Cl)C(Cl)=C(Cl)C1=Cc1ccc(Cl)cc1
active: [1] -38.9% | [2] -42.3% | [3] -83.9% | [5] -84.1% | [7] -69.6%
inactive: [4] 25% | [6] 30.9%

CO[C@H]1/C=C/O[C@@]2(C)Oc3c(C)c(O)c4c(O)c(c(/C=N/N5CCN(C)CC5)c(O)c4c3C2=O)NC(=O)/C(C)=C\C=C\C(C)[C@H](O)[C@@H](C)[C@@H](O)[C@@H](C)[C@@H](OC(C)=O)[C@@H]1C (some centres not stated)
inactive: [1] 99.2% | [2] 103% | [3] 107% | [4] 98.7% | [5] 101% | [6] 99.5% | [7] 100%

O=[N+]([O-])c1ccc(Oc2cccc(C(F)(F)F)c2)c([N+](=O)[O-])c1
inactive: [3] 13.5% | [4] 112% | [6] 92.5% | [7] 86.2%
active: [1] 3.1% | [2] -16.6% | [5] 3.46%

O=C(C(Br)Br)C(Br)C(Br)c1ccccc1 (configuration not stated)
inactive: [1] 95.8% | [2] 82.3% | [4] 69.7% | [5] 24.7% | [6] 112% | [7] 102%
active: [3] -46.9%

Cc1ccc([N+](=O)[O-])cc1NC(=O)Nc1cccc(F)c1
inactive: [1] 92.7% | [2] 76.7% | [3] 99.7% | [4] 69.8% | [5] 44% | [6] 91.8% | [7] 80.9%

CCn1c2ccccc2c2ccc(C(C)=O)cc21
inactive: [1] 96.9% | [2] 104% | [3] 114% | [4] 102% | [5] 105% | [6] 108% | [7] 115%

COc1ccc2c(c1)nc(N)c1c3ccccc3cn21
active: [2] 2.56%
inactive: [1] 88.4% | [3] 56.8% | [4] 44.8% | [5] 59.1% | [6] 103% | [7] 63%

CCCC[N+](CCCC)=c1ccc2nc3c(C)cc(N(CC)CC)cc3sc-2c1
inactive: [6] 24.4%
active: [1] 2.12% | [2] -88.1% | [3] -71.9% | [4] -50% | [5] -24.7% | [7] 0.608%

COc1ccc2nccc(/C=C/c3ccnc4ccc(OC)cc34)c2c1
inactive: [1] 189% | [2] 111% | [3] 104% | [4] 88.1% | [5] 102% | [6] 96.5% | [7] 99.5%

Oc1ccc(-c2nn(-c3ccccc3)cc2-c2nc3ccccc3s2)cc1
inactive: [1] 103% | [2] 102% | [3] 99.6% | [4] 50.4% | [5] 88.8% | [6] 102% | [7] 82.8%

CCCCCCCCSc1ncnc2c1ncn2CO
inactive: [1] 84.6% | [2] 82.6% | [3] 93.8% | [4] 75.7% | [5] 66.8% | [6] 109% | [7] 88.2%

CO[C@H]1/C=C/O[C@@]2(C)Oc3c(C)c(O)c4c(O)c(c(/C=N/N5C(C)CN(Cc6ccccc6)CC5C)c(O)c4c3C2=O)NC(=O)/C(C)=C\C=C\[C@H](C)[C@H](O)[C@@H](C)[C@@H](O)[C@@H](C)[C@H](OC(C)=O)[C@@H]1C (some centres not stated)
inactive: [1] 125% | [2] 86.6% | [3] 80.1% | [4] 44.6% | [5] 37.9% | [7] 52.6%

Nc1nc(N)c([N+](=O)[O-])c(=O)[nH]1
inactive: [1] 114% | [2] 104% | [3] 97.4% | [4] 88.6% | [5] 110% | [6] 103% | [7] 111%

CCOC(=O)C1=NN(c2ccc(Cl)cc2)C2C3N(c4ccc(Cl)cc4)N=C(C(=O)OCC)N3c3ccccc3N12 (configuration not stated)
inactive: [1] 123% | [2] 100% | [3] 110% | [4] 85.7% | [5] 87.9% | [6] 97.5% | [7] 103%

COc1cc(C2=NN(C(C)=O)C(c3ccc(OC(C)=O)cc3OC(C)=O)O2)c(OC(C)=O)c2ccccc12 (configuration not stated)
inactive: [1] 23.8% | [2] 28.8% | [3] 30.9% | [4] 14.1% | [5] 14.4% | [7] 22.3%

O=C(Nc1ccc(Oc2ccc(NC(=O)Nc3ccc([N+](=O)[O-])cc3)cc2)cc1)Nc1ccc([N+](=O)[O-])cc1
active: [1] -21.5% | [2] 5.67% | [4] -7.4% | [5] -6.3% | [7] -5.89%
inactive: [3] 10.8%

O=C1OCC/C1=C\OCCCO/C=C1\CCOC1=O
inactive: [1] 96.9% | [2] 104% | [3] 109% | [4] 104% | [5] 109% | [6] 114% | [7] 114%

Cn1cc(-c2csc(-c3cn(C)c4ncccc34)n2)c2cccnc21
inactive: [1] 93.6% | [2] 75.8% | [3] 92.4% | [4] 91.6% | [5] 95% | [6] 99.2% | [7] 96.4%

OCCOc1c(Cl)cc(Cl)cc1Cl
inactive: [1] 109% | [2] 103% | [3] 98.7% | [4] 89% | [5] 109% | [6] 110% | [7] 115%

CCS(=O)(=O)OCCCl
inactive: [1] 89.6% | [2] 106% | [3] 108% | [4] 102% | [5] 107% | [7] 115%

COc1cc(/C=C/C(=O)c2ccc(F)cc2)ccc1OCCCCCOc1cc2c(cc1OC)C(=O)N1CCCC1C=N2 (configuration not stated)
active: [1] -58% | [2] -87.5% | [3] -46.6% | [5] -23.9% | [7] -63.4%
inactive: [4] 16%

COc1ccc(-c2cc(C(=O)Nc3nc4cc(C)c(C)cc4s3)nc3cc(-c4ccccc4)nn23)cc1OC
inactive: [1] 122% | [2] 96.8% | [3] 47.3% | [4] 99% | [5] 108% | [6] 99.7% | [7] 112%

COc1ccc(-c2c(-c3cc(OC)c(OC)c(OC)c3)noc2N)cc1
active: [2] -6.19% | [5] 8.77% | [7] 7.28%
inactive: [1] 13.2% | [3] 21.7% | [4] 17.1% | [6] 17.4%

COc1ccc(-c2nn(-c3ccccc3)cc2/C=C2\SC(=S)N(CCc3ccc(O)cc3)C2=O)cc1
inactive: [1] 103% | [2] 84.4% | [3] 87.6% | [4] 70.5% | [5] 90.2% | [6] 107% | [7] 81.5%

CCCc1cccc(CCC)c1O
inactive: [1] 117% | [2] 106% | [3] 104% | [4] 113% | [5] 115% | [6] 100% | [7] 112%

COc1ccc2nc(-c3ccc(-n4cncc4-c4ccc(OC)c(N)c4)cc3)sc2c1
inactive: [1] 102% | [2] 105% | [3] 97.4% | [4] 82.1% | [5] 98.4% | [6] 111% | [7] 105%

Cc1cc(C(C)(C)c2cc(C)c(O)c(CN(C)C)c2)cc(CN(C)C)c1O
inactive: [1] 84.5% | [2] 78.1% | [3] 92.7% | [4] 96.4% | [5] 55.1% | [6] 82.1% | [7] 101%

CCOc1cc(C(C)(C)C)ccc1C1=N[C@H](c2ccc(Cl)cc2)[C@H](c2ccc(Cl)cc2)N1C(=O)N1CCN(CC#Cc2cccc3c2CN([C@@H]2CCC(=O)NC2=O)C3=O)CC1
inactive: [1] 22.9% | [2] 33.6% | [3] 26.9% | [5] 17.8% | [6] 25.3% | [7] 26.3%
active: [4] 8.49%
